Laboratory results: PubChem BioAssay (NCATS)
Where “and” joins values, the source holds several entries; their conditions need not be identical. Identical values can stand only once. Records with an inconclusive call do not appear. Entries that show only a call come without a potency. Where a structure was tested more than once in an assay, its records may differ in their call. Calls of active or inactive are those of the source. The call rests on the fitted dose curve; in most records, active means well fitted inhibition curve with a large enough effect; inconclusive means small, poorly fitted or top-dose-only effect; inactive means no such curve, though single readings can be large or run the other way.

Assay: qHTS assay for measurement of the activity of small molecule inhibitors on Zika virus induced Caspase-3 activity in human iPSC derived neural progenitor cells (hNPCs) (AID 1224857); further: nearly all actives have a fitted effect of over 65% in size
Conditions: hNPCs ZIKV-induced caspase-3/7, Caspase-Glo luminescence, 6 h; series mostly up to 45.7 µM
Text: National Center for Advancing Translational Sciences [NCATS]
Johns Hopkins University School of Medicine
Increase in the Caspase-3 activity indicates an activation of apoptosis cell death pathway caused by Zika virus infection in certain types of neuronal cells including human neural progenitor cells (hNPCs), astrocytes, and astrocytoma cell line (SNB-19). This cell-based caspase-3 activity assay measures the increased caspase-3 activity in the human iPSC derived neural progenitor cells (hNPCs) after a 6-hour Zika virus infection with a luminescence readout. A decrease in the luminescence signal in this assay by small molecule treatment indicates an inhibitory effect of that small molecule on the Zika virus induced caspase-3 activity that may correlate with its effect on reduction of Zika virus caused cell death.
The medium for hNPCs consists of DMEM/F12, N2 supplement (ThermoFisher, Cat.# 17502048), NEAA (ThermoFisher, Cat. # 11140050), 2 ug/ml heparin, 2 uM cyclopamine, and B27 (ThermoFisher, Cat. # 17504044). A Caspase-Glo 3/7 assay kit (catalog number G8092; Promega, Madison, WI) was used to detect caspase-3 activity induced by Zika virus infection in human cells. The reagent mixture was reconstituted as described in the protocol from the manufacturer. Polystyrene tissue culture treated and PDL coated white plates were obtained from Greiner Bio-One (Monroe, NC). Cells were seeded in 384- or 1536-well assay plates and cultured at 37 C with 5% CO2 for 16 to 20 hours. The typical cell seeding density in the 1536-well plate assay is 350 cells/well in 3 ul medium for hNPCs in tissue culture treated plates. Compounds were added to cells and incubated for one hour before addition of ZIKV solution to cells (2 FFU/cell). After incubation at 37 C with 5% CO2 for 6 hours, the reagent mixture of Caspase-Glo 3/7 assay kit was added to each well, followed by incubation at room temperature for 30 minutes. The luminescence intensity of the assay plates was measured using a ViewLux plate reader (PerkinElmer). Data were normalized by using the cell-containing wells without ZIKV as a negative control (0% induction of caspase 3/7 activity) and wells containing ZIKV infected cells (Caspase-3 activity induced) as a positive control (100% induction of caspase 3 activity). The percentage inhibitions of the increased Caspase-3 activity by small molecule inhibitors were then calculated.
Potency means the concentration at half of the fitted maximal effect.

Compound | Potency
CC(C)Cc1ccc(C(C)C(=O)O)cc1 (stereo not given) | inactive
Cn1c(=O)c2c(ncn2C)n(C)c1=O | inactive
NC(CO)C(=O)NNCc1ccc(O)c(O)c1O (stereo not given) | inactive and 7.43 µM (active)
CC1(CN2CCC(n3c(=O)[nH]c4ccccc43)CC2)OCc2ccccc2-n2cccc21 (stereo not given) | inactive
OCCN1CCN(CCCN2c3ccccc3Sc3ccc(C(F)(F)F)cc32)CC1 | inactive
O=C1Cc2cc(CCN3CCN(c4nsc5ccccc45)CC3)c(Cl)cc2N1 | inactive
CN1CCC(=C2c3ccccc3CC(=O)c3sccc32)CC1 | inactive
Nc1nnc(-c2cccc(Cl)c2Cl)c(N)n1 | inactive
COc1ccc2c(c1)c(CC(=O)O)c(C)n2C(=O)c1ccc(Cl)cc1 | inactive
CN1CCN2c3ccccc3Cc3ccccc3C2C1 (stereo not given) | inactive
O=C1c2c(O)ccc(O)c2C(=O)c2c(NCCNCCO)ccc(NCCNCCO)c21 | inactive
COc1ccccc1OCC(O)CN1CCN(CC(=O)Nc2c(C)cccc2C)CC1 (stereo not given) | inactive
NCCCCCC(=O)O | inactive
Cc1cnc(C(=O)NCCc2ccc(S(=O)(=O)NC(=O)NC3CCCCC3)cc2)cn1 | inactive
CC1COc2c(N3CCN(C)CC3)c(F)cc3c(=O)c(C(=O)O)cn1c23 (stereo not given) | inactive
C[C@H]1c2cccc(O)c2C(O)=C2C(=O)[C@]3(O)C(O)=C(C(N)=O)C(=O)[C@@H](N(C)C)[C@@H]3[C@@H](O)[C@@H]21 | inactive
Clc1ccc2nsnc2c1NC1=NCCN1 | inactive and 20.9 µM (active)
CC(CCc1ccc(O)cc1)NCCc1ccc(O)c(O)c1 (stereo not given) | inactive
C[C@](N)(Cc1ccc(O)c(O)c1)C(=O)O | inactive
CC(C)(C)C(=O)Oc1ccc(S(=O)(=O)Nc2ccccc2C(=O)NCC(=O)O)cc1 | inactive

Compound | Potency
Cc1ccc(C(=O)Nc2ccc(S(=O)(=O)O)c3cc(S(=O)(=O)O)cc(S(=O)(=O)O)c23)cc1NC(=O)c1cccc(NC(=O)Nc2cccc(C(=O)Nc3cc(C(=O)Nc4ccc(S(=O)(=O)O)c5cc(S(=O)(=O)O)cc(S(=O)(=O)O)c45)ccc3C)c2)c1 | inactive
CC12CC3CC(C)(C1)CC(N)(C3)C2 | inactive
CCc1cccc2c3c([nH]c12)C(CC)(CC(=O)O)OCC3 (stereo not given) | inactive
NCCc1cnc[nH]1 | inactive
CN(C)CCC=C1c2ccccc2C=Cc2ccccc21 | inactive
CC(C)C(=O)Nc1ccc([N+](=O)[O-])c(C(F)(F)F)c1 | inactive
CCCCc1oc2ccccc2c1C(=O)c1cc(I)c(OCCN(CC)CC)c(I)c1 | inactive
CN(Cc1cnc2nc(N)nc(N)c2n1)c1ccc(C(=O)N[C@@H](CCC(=O)O)C(=O)O)cc1 | inactive
CC(C)NCC(O)c1ccc(O)c(O)c1 (stereo not given) | inactive
NC12CC3CC(CC(C3)C1)C2 | inactive
CCC1(c2ccccc2)C(=O)NCNC1=O | inactive
CS(=O)(=O)Nc1ccc([N+](=O)[O-])cc1Oc1ccccc1 | inactive
COc1ccccc1OCCNCC(O)COc1cccc2[nH]c3ccccc3c12 (stereo not given) | inactive
CCN1CCCC1CNC(=O)c1cc(S(=O)(=O)CC)c(N)cc1OC (stereo not given) | inactive
CN1C(C(=O)Nc2ccccn2)=C(O)c2ccccc2S1(=O)=O | inactive
Cn1ccc2cc3c(cc21)CCN3C(=O)Nc1cccnc1 | inactive
CCOC(=O)Nc1ccc(NCc2ccc(F)cc2)nc1N | inactive
CC1(C)O[C@H]2CC(=O)OC[C@]23[C@H]2CC[C@@]4(C)[C@H](c5ccoc5)OC(=O)[C@H]5O[C@]54[C@]2(C)C(=O)C[C@@H]13 | inactive
CCOC(=O)C(C)(C)Oc1ccc(Cl)cc1 | inactive
NS(=O)(=O)c1cc2c(cc1Cl)NCNS2(=O)=O | inactive
